Assay [1] can be described thus: qHTS assay for small molecule agonists of the p53 signaling pathway (AID 651631; calls by dose curve; note: nearly all actives have a fitted effect of over 15% in size). The procedure, abridged:
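Quantitative high-throughput format: 4,000 p53RE-bla HCT-116 cells/well, 5 h pre-incubation, 16 h compound exposure at 37 °C, 2 h room-temperature substrate step, fluorescence intensity measured.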
In general terms: qHTS replaces the single test concentration by a dilution series.

Assay [2] in a line: qHTS assay for small molecule agonists of the p53 signaling pathway - cell viability (AID 651633; calls by dose curve; note: nearly all actives have a fitted effect of over 30% in size; note: potency is the fitted concentration of half-maximal effect). The essentials: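 Viability counter-read: CellTiter-Glo luminescence (30 min, room temperature) in the same p53RE-bla plates. These plates had been exposed to compounds for 16 h at 37 C.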
The nature of assay [3]: qHTS assay to test for compound auto fluorescence at 590 nm (red) in HepG2 cells (AID 720674). The procedure, abridged: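 We screened compounds on adherent HepG2 cells, incubating them for an hour at 37 C in 5% CO2 before reading emission at 590 nm under 540 nm excitation; values reflect equivalence to Rose Bengal sodium fluorescence.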
Assay [4] is described as follows: qHTS assay to test for compound auto fluorescence at 535 nm (green) in HepG2 cells (AID 720675).
A short description of assay [5]: qHTS assay to test for compound auto fluorescence at 460 nm (blue) in HEK293 cells (AID 720678). The procedure, abridged: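 HEK293 cells (2,000 per well, medium with 10% dialyzed FBS) attached for 4-5 hr at 37C, then received compound and stood overnight at 37C, 5% CO2. Blue fluorescence was read at Ex/Em 405/460 nm and expressed relative to triamterene.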
A short description of assay [6]: qHTS assay for small molecules that induce genotoxicity in human embryonic kidney cells expressing luciferase-tagged ATAD5 (AID 651632). Note: nearly all actives have a fitted effect of over 15% in size. The procedure, abridged:
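Reporter cells (HEK293T) express luciferase-tagged ATAD5, a protein that accumulates after DNA damage. Treat 16 hr at 37C/5% CO2, add Amplite, wait 30 min at RT, and read luminescence.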

The nature of assay [7]: qHTS assay for small molecules that induce genotoxicity in human embryonic kidney cells expressing luciferase-tagged ATAD5 - cell viability (AID 651634; calls by dose curve; note: nearly all actives have a fitted effect of over 25% in size; note: potency is the fitted concentration of half-maximal effect). The essentials: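 Seeding of 2,000 HEK293T ATAD5-luciferase cells per well preceded pin-tool compound transfer. Plates sat 15.5 hr at 37C under 5% CO2, then fluorescence was read after 30 min with CellTiter-Fluor.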
Assay [8] in a line: qHTS assay for small molecule disruptors of the mitochondrial membrane potential - cell viability (AID 720634; calls by dose curve; note: nearly all actives have a fitted effect of over 20% in size; note: potency is the fitted concentration of half-maximal effect). The procedure, abridged: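 Measuring cytotoxicity alongside mitochondrial potential, the screen quantified ATP by luminescence in HepG2 cells after 1 hr compound incubation and a 30 min room-temperature CellTiter-Glo step.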
Assay [9] is described as follows: qHTS assay for small molecule disruptors of the mitochondrial membrane potential (AID 720635). Note: potency is the fitted concentration of half-maximal effect. The essentials:
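Mitochondrial membrane potential tracked with Mito-MPS dye, red aggregates (ex 540/em 590 nm) against green monomers (ex 490/em 535 nm). Compound treatment 1 hr at 37C, dye 30 min in HepG2.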

Assay [10] in a line: qHTS assay to test for compound auto fluorescence at 590 nm (red) in HEK293 cells (AID 720679). The procedure, abridged:
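HEK293 cells (2,000/well, medium with 10% dialyzed FBS) attached for 4-5 hr at 37C, received 23 nL compound and were incubated overnight at 37C, 5% CO2. Red fluorescence was then read at 540/590nm Ex/Em, referenced to Rose Bengal sodium.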

“And” between values parts separate entries of the source, which are not always exact repeats. Identical values can stand only once. Inconclusive results are not listed. Where a structure was tested more than once in an assay, its records may differ in their call. The source made the active and inactive calls. Unless noted, calls come from the whole dose curve; as a rule, active = well fitted curve in the direction sought with a large enough effect in the repeat runs; inconclusive = weak or mixed curves; inactive = no such curve, though single readings can be large; an effect the other way counts as inactive or inconclusive.

In the case of `CS(=O)(=O)Nc1ccc([N+](=O)[O-])cc1Oc1ccccc1`, the Potency entry in assay [1], in [2] and in assay [5] was “inactive” each time. Also, the call in assay [3] and in [4] was inactive.
`NCCNCCNCCNCCN`: the Potency entry in assay [6], in assay [2], in assay [7], in assay [8], in [9] and in [5] was “inactive” throughout. Also, the compound was called inactive in assay [3] and in assay [4].
As to `CNC[C@H](O)[C@@H](O)[C@H](O)[C@H](O)CO`, the Potency entry in assay [6], in assay [2], in [7], in [8], in assay [9] and in assay [5] was “inactive” throughout. The compound was called inactive in [3] and in [4].
In the case of `C=C(C#N)C(=O)OCC`, the Potency entry in assay [6], in assay [2], in assay [7], in assay [8] and in [5] was “inactive” throughout. In addition, the result in assay [3], in assay [4] and in assay [10] was inactive.
As for `CC1=C(/C=C/C(C)=C/C=C/C(C)=C/CO)C(C)(C)CCC1`, the Potency result in assay [6], in [2], in assay [8] and in [5] was “inactive” each time. For the same compound, the compound was called inactive in [3], in assay [4] and in assay [10].
Take `Nc1c(S(=O)(=O)O)cc(Br)c2c1C(=O)c1ccccc1C2=O`: the Potency result in assay [6], in assay [2], in assay [8] and in [5] was “inactive” throughout. Moreover, the Potency in assay [7] was 30.6 µM (active). Moreover, the compound was called inactive in assay [3], in assay [4] and in [10].
Consider `Cc1cc(O)c2c(c1)C(=O)c1cc(O)cc(O)c1C2=O`, for which the Potency result in [6] and in assay [5] was “inactive” throughout. Also, the Potency result in assay [2] is “inactive and 61.1 µM (active)”; in assay [8] it was 15 µM (active); in assay [9] it was 1.68 µM (active) and 545 nM (active). Moreover, the result in assay [3], in [4] and in assay [10] was inactive.
As to `CCOC(=O)C1OC1c1ccccc1` (configuration not stated), the Potency result in assay [2], in [7], in assay [8], in assay [9] and in [5] was “inactive” throughout. Moreover, the compound was called inactive in [3], in [4] and in assay [10].
In the case of `O=Nc1ccc(O)cc1`, the Potency result in [6], in assay [2], in [8] and in [5] was “inactive” throughout. In assay [9], the Potency is 670 nM (active) and 13.7 µM (active). Also, the outcome in assay [3], in assay [4] and in [10] was inactive.
Regarding `C=C(C)C(=O)OCC(CC)(COC(=O)C(=C)C)COC(=O)C(=C)C`, the Potency entry in assay [6], in assay [2], in assay [8], in assay [9] and in assay [5] was “inactive” each time. Besides, the compound was classed as inactive in assay [3], in assay [4] and in assay [10].
Take `O=S(=O)(Oc1ccc(Cl)cc1Cl)c1ccccc1`: the Potency result in assay [6], in assay [7] and in assay [5] was “inactive” in each case. In assay [9], the Potency was 27.8 µM (active) and 61.1 µM (active). Further, the compound was classed as inactive in [3] and in [4].
As to `CN(C)c1cccc(O)c1`, the Potency result in assay [6], in assay [2], in assay [8] and in [5] was “inactive” in each case. For the same compound, the Potency in assay [9] was 10.9 µM (active). Moreover, the compound was classed as inactive in [3] and in assay [4].
Take `CC1=CC[C@H]2C[C@@H]1C2(C)C`: the Potency result in assay [6], in assay [2] and in assay [5] was “inactive” throughout. Besides, the call in [3] and in assay [4] was inactive.
Take `CCCCCCC(C)(C)S`: the Potency result in [6], in assay [8], in assay [9] and in [5] was “inactive” each time. Moreover, the result in assay [3], in assay [4] and in [10] was inactive.
For `CC(=O)[C@@]1(O)CC[C@H]2[C@@H]3CCC4=CC(=O)CC[C@]4(C)[C@H]3CC[C@@]21C`, the Potency result in [6], in assay [8], in [9] and in assay [5] was “inactive” each time. Besides, the compound was called inactive in [3], in [4] and in assay [10].
Take `CC(=O)CCc1ccccc1`: the Potency result in assay [6], in [2], in [8], in [9] and in [5] was “inactive” throughout. Also, the result in assay [3] and in [4] was inactive.
Regarding `CCC(=O)O`, the Potency result in assay [6], in assay [2], in assay [7] and in [5] was “inactive” throughout. The result in [3], in assay [4] and in [10] was inactive.
On to `O=S(=O)(O)c1cc(S(=O)(=O)O)c2c(N=Nc3ccccc3)c(O)ccc2c1`, for which the Potency result in assay [6], in assay [2], in [8] and in assay [5] was “inactive” in each case. In assay [7], the Potency was 48.8 µM (active) and 61.1 µM (active). The call in [3], in assay [4] and in assay [10] was inactive.
As for `CCCCCCCCCC(=O)O`, the Potency entry in [6], in assay [2] and in assay [5] was “inactive” throughout. Further, the outcome in assay [3], in assay [4] and in [10] was inactive.
In the case of `Cc1cc(=O)[nH]c(C(C)C)n1`, the Potency result in [6], in assay [2], in [8], in assay [9] and in [5] was “inactive” in each case. Besides, the compound was called inactive in assay [3], in [4] and in assay [10].
Take `Cc1cc(NS(=O)(=O)c2ccc(N)cc2)no1`: the Potency entry in [8], in assay [9] and in [5] was “inactive” in each case. In addition, the compound was called inactive in assay [3] and in [4].
On to `O=C(Oc1ccccc1)c1ccc(O)cc1`, for which the Potency entry in [6], in assay [2] and in assay [5] was “inactive” in each case. The Potency in assay [8] and in assay [9] was 61.1 µM (active) throughout. Further, the compound was classed as inactive in assay [3] and in assay [4].
On to `CC(C)n1c(/C=C/[C@@H](O)C[C@@H](O)CC(=O)O)c(-c2ccc(F)cc2)c2ccccc21`, for which the Potency entry in assay [2], in assay [8] and in assay [5] was “inactive” throughout. In addition, in assay [9], the Potency is 26.6 µM (active). Besides, the compound was classed as inactive in [3] and in [4].
Consider `O=C1N=C(O)CN1/N=C/c1ccc(-c2ccc([N+](=O)[O-])cc2)o1`, for which the Potency result in assay [2], in assay [8] and in assay [5] was “inactive” throughout. The Potency in [9] was 3.35 µM (active) and 2.43 µM (active). Besides, the compound was classed as inactive in assay [3], in [4] and in [10].
`OC[C@@H](O)[C@@H](O)[C@H](O)[C@@H](O)CO`: the Potency result in assay [6], in [2], in [8], in assay [9] and in [5] was “inactive” in each case. The call in assay [3] and in assay [4] was inactive.
`CCCCCCCCCCCCOCC1CO1` (configuration not stated): the Potency entry in assay [6], in assay [2], in assay [8], in assay [9] and in [5] was “inactive” throughout. Moreover, the outcome in [3] and in [4] was inactive.
As for `Oc1ccc2ccccc2c1`, the Potency entry in [2], in [7], in assay [8] and in [5] was “inactive” throughout. Also, the Potency in [9] is 49.7 µM (active) and 30.6 µM (active). The compound was classed as inactive in [3], in [4] and in assay [10].
Turning to `O=[N+]([O-])c1cc(N(CCO)CCO)ccc1NCCO`, the Potency result in assay [2], in assay [8] and in assay [5] was “inactive” throughout. In addition, the outcome in assay [3], in [4] and in assay [10] was inactive.
Regarding `C=C(C)C(=O)OCCCCCC`, the Potency entry in [6], in assay [2], in [7], in assay [8] and in assay [5] was “inactive” throughout. Also, the call in assay [3], in assay [4] and in [10] was inactive.
Turning to `CCCCCCCCCCC=CC1CC(=O)OC1=O` (configuration not stated), the Potency in assay [2] is 61.4 µM (active) and inactive; in assay [9], 68.9 µM (active). Moreover, the Potency result in assay [8] and in assay [5] was “inactive” throughout. For the same compound, the compound was classed as inactive in [3], in assay [4] and in assay [10].

These data come from PubChem BioAssay (Tox21).
